Results reported in the supplement of paper PMC7695840.

Tested on: Staphylococcus aureus MW2 delta-mecA (mecA-)
Assay: normalized GFP fluorescence (growth of mecA- strain) (fraction of control range); higher = more growth of mecA- strain
Conditions: compound concentration: 150 uM; cefoxitin: subinhibitory; fluorescent label: GFP
Summary of the method: (§1)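 S. aureus MW2 cells, pre-induced, were used as a 1:1 mix of a DsRed strain carrying the gene and a GFP strain lacking it, in LB with a subinhibitory antibiotic dose set each day. At 5 µL/well they were placed onto 150 μM compound (1.5% DMSO) in 1536-well plates, one replicate, and kept unshaken for 20 h at 37 °C, 90% humidity. After DsRed (540/590) and GFP (485/520) reads scaled per plate to single-strain control medians, plates with high untreated ratios and rows with DsRed/GFP >10 were excluded.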

Row | SMILES | normalized GFP fluorescence
1 | CN(C)[C@@H]1C(O)=C(C(N)=O)C(=O)[C@@]2(O)C(O)=C3C(=O)c4c(O)cccc4[C@@](C)(O)[C@H]3[C@H](O)[C@@H]12 [Oxytetracycline dihydrate] | 0.0661
2 | CCC1=C(C)CN(C(=O)NCCc2ccc(S(=O)(=O)NC(=O)N[C@H]3CC[C@H](C)CC3)cc2)C1=O | 0.0961
3 | C=CCCCCCCCCC(=O)O | 0.13
4 | CNC[C@H](O)[C@@H](O)[C@H](O)[C@H](O)CO [Meglumine] | 0.21

Tested on: Staphylococcus aureus MW2 (mecA+)
Assay: normalized DsRed fluorescence (growth of mecA+ strain) (fraction of control range); higher = more growth of mecA+ strain
Conditions: compound concentration: 150 uM; cefoxitin: subinhibitory; fluorescent label: DsRed
Summary of the method: as §1

Row | SMILES | normalized DsRed fluorescence
5 | Cc1cc(-c2ccccc2)nnc1NCCN1CCOCC1 | 0.611
6 | CCc1ccc(CCOc2ccc(CC3SC(=O)NC3=O)cc2)nc1 (stereo not given) | 0.952
7 | Cc1ncc([N+](=O)[O-])n1CCO | 0.581
8 | C=CC(N)CCC(=O)O (stereo not given) | 0.716
9 | CCCNC(=O)NS(=O)(=O)c1ccc(Cl)cc1 | 0.489
10 | CN(C)CC(c1ccc(O)cc1)C1(O)CCCCC1 (stereo not given) | 1.1
11 | CC(C)/N=c1\cc2n(-c3ccc(Cl)cc3)c3ccccc3nc-2cc1Nc1ccc(Cl)cc1 | 1.15
12 | N[C@H](C(=O)O)[C@H](O)c1ccc(O)c(O)c1 [Droxidopa (L-DOPS)] | 1.79
13 | CCCCCCNC(=O)n1cc(F)c(=O)[nH]c1=O [Carmofur] | 0.452
14 | CCOC(=O)OC(C)OC(=O)[C@@H]1N2C(=O)[C@@H](NC(=O)[C@H](N)c3ccccc3)[C@H]2SC1(C)C (stereo not given in full) | 0.591
15 | CCC1(C)CC(=O)NC1=O (stereo not given) | 0.691
16 | O=C1c2ccccc2C(=O)C1c1ccccc1 [Phenindione (Rectadione)] | 0.634
17 | CCOC(=O)O[C@]1(C(=O)COC(=O)CC)CC[C@H]2[C@@H]3CCC4=CC(=O)C=C[C@]4(C)[C@H]3[C@@H](O)C[C@@]21C | 1.07
18 | Clc1ccc(C(c2ccccc2Cl)C(Cl)Cl)cc1 (stereo not given) | 0.731
19 | Nc1ccn([C@H]2CC[C@@H](CO)O2)c(=O)n1 | 0.779
20 | CNC[C@H](O)[C@@H](O)[C@H](O)[C@H](O)CO [Meglumine] | 0.823
